Measurements published in PubChem BioAssay AID1159580 (chemical genetic matrix, 2015).
Where “and” joins values, the source holds several entries; their conditions need not be identical. Identical values can stand only once. Among all 5,500 compounds or so, about 2,000 (36%) were called active. About 18% were inconclusive and are not listed. Rule as the data show it: active = normalized growth mostly below about 0.91 (no sharp cut-off); inconclusive = no clear call, values can overlap the other calls; inactive = mostly above about 0.92. The list shows a part of the results.

Assay: chemical genetic growth profiling, strain panel (AID 1159580);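 also: tested at 20 µM; growth read once vehicle control cultures reached saturation at 30 °C; 1 = growth at the plate median or of vehicle wells; lower values mean less growth of the strain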
Settings: S. cerevisiae deletion strains, growth OD

Measured: normalized growth

COc1ccc(CN(CCN(C)C)c2ccccn2)cc1
inactive: locus YAL013W, strain DEP1, active compounds read low 0.971 | locus YAL021C, strain ccr4, active compounds read low 1.01 | locus YAL026C, strain drs2, active compounds read low 1.03 | locus YAL030W, strain snc1, active compounds read low 0.999 | locus YAL040C, strain CLN3, active compounds read low 0.955 | locus YBL061C, strain skt5, active compounds read low 1.01 | locus YBR009C, strain hhf1, active compounds read low 0.986 | locus YBR021W, strain FUR4, active compounds read low 0.995 | locus YBR023C, strain chs3, active compounds read low 1.03 | locus YBR171W, strain sec66, active compounds read low 1.02 | locus YBR229C, strain ROT2, active compounds read low 0.991 | locus YBR231C, strain swc5, active compounds read low 1.02 | locus YBR279W, strain paf1, active compounds read low 1.01 | locus YCL011C, strain gbp2, active compounds read low 1.03 | locus YCL016C, strain dcc1, active compounds read low 1.03 | locus YCL029C, strain bik1, active compounds read low 0.989 | locus YCL061C, strain MRC1 (second series), active compounds read low 0.986 | locus YCL069W, strain vba3, active compounds read low 1.01 | locus YCR088W, strain abp1, active compounds read low 1.02 | locus YDL005C, strain med2, active compounds read low 1.03 | locus YDL035C, strain GPR1, active compounds read low 0.996 | locus YDL040C, strain nat1, active compounds read low 1.01 | locus YDL074C, strain BRE1, active compounds read low 1.01 | locus YDL101C, strain DUN1, active compounds read low 0.993 | locus YDL134C, strain PPH21, active compounds read low 0.995 | locus YDL185W, strain tfp1, active compounds read low 0.951 | locus YDL192W, strain arf1, active compounds read low 0.978 | locus YDR001C, strain nth1, active compounds read low 1.01 | locus YDR069C, strain doa4, active compounds read low 1.01 | locus YDR101C, strain arx1, active compounds read low 0.982 | locus YDR137W, strain rgp1, active compounds read low 1.04 | locus YDR150W, strain NUM1, active compounds read low 1.02 | locus YDR159W, strain sac3, active compounds read low 0.992 | locus YDR162C, strain NBP2, active compounds read low 0.992 | locus YDR195W, strain ref2 0.966 | locus YDR297W, strain sur2, active compounds read low 1.01 | locus YDR318W, strain mcm21, active compounds read low 0.989 | locus YDR334W, strain swr1, active compounds read low 1 | locus YDR335W, strain msn5, active compounds read low 1.03 | locus YDR363W, strain ESC2, active compounds read low 1 | locus YDR388W, active compounds read low 0.998 | locus YDR392W, strain spt3, active compounds read low 1.04 | locus YDR502C, strain sam2, active compounds read low 0.979 | locus YEL003W, strain gim4, active compounds read low 1.02 | locus YEL037C, strain rad23, active compounds read low 1.01 | locus YEL061C, strain CIN8 (second series), active compounds read low 1.02 | locus YEL061C, strain CIN8, active compounds read low 0.999 | locus YER002W, strain NOP16, active compounds read low 1 | locus YER015W, strain faa2, active compounds read low 1.03 | locus YER016W, strain bim1, active compounds read low 1.02 | locus YER110C, active compounds read low 0.968 | locus YER111C, strain swi4, active compounds read low 1.01 | locus YER155C, strain BEM2 (second series), active compounds read low 1.02 | locus YER155C, strain BEM2, active compounds read low 0.983 | locus YER167W, strain BCK2, active compounds read low 1 | locus YFR010W, strain ubp6, active compounds read low 1 | locus YGL078C, strain dbp3, active compounds read low 0.998 | locus YGL086W, strain mad1, active compounds read low 0.988 | locus YGL167C, strain pmr1, active compounds read low 1.02 | locus YGL173C, strain kem1, active compounds read low 1.02 | locus YGL227W, strain vid30, active compounds read low 1.01 | locus YGL240W, strain doc1, active compounds read low 0.991 | locus YGL248W, strain PDE1, active compounds read low 0.999 | locus YGL253W, strain hxk2, active compounds read low 1.03 | locus YGR078C, strain PAC10, active compounds read low 0.983 | locus YGR135W, strain pre9, active compounds read low 0.988 | locus YGR229C, strain SMI1, active compounds read low 1.01 | locus YGR252W, strain gcn5, active compounds read low 1.12 | locus YHR013C, strain ard1, active compounds read low 1.08 | locus YHR027C, strain rpn1, active compounds read low 1.02 | locus YHR030C, strain SLT2, active compounds read low 0.992 and 1.05 | locus YHR079C, strain IRE1 (second series), active compounds read low 0.987 | locus YHR079C, strain IRE1, active compounds read low 1.06 | locus YHR094C, strain hxt1, active compounds read low 0.981 | locus YHR129C, strain ARP1, active compounds read low 1 | locus YHR142W, strain chs7, active compounds read low 1.05 | locus YHR200W, strain rpn10, active compounds read low 0.993 | locus YIL066C, strain RNR3, active compounds read low 0.995 | locus YIL073C, strain SPO22, active compounds read low 0.916 | locus YIL125W, strain kgd1, active compounds read low 0.973 | locus YIR030C, strain dcg1, active compounds read low 0.99 | locus YJL092W, strain hpr5, active compounds read low 1.02 | locus YJL095W, strain BCK1 (second series), active compounds read low 1 | locus YJL095W, strain BCK1, active compounds read low 1.01 and 1.03 | locus YJL115W, strain asf1, active compounds read low 1.02 | locus YJL129C, strain trk1, active compounds read low 1.03 | locus YJL134W, strain LCB3, active compounds read low 0.989 | locus YJL154C, strain vps35, active compounds read low 1.02 | locus YJL164C, strain tpk1, active compounds read low 1.02 | locus YJL166W, strain qcr8, active compounds read low 1.01 | locus YJL168C, strain set2, active compounds read low 0.993 | locus YJL187C, strain SWE1 (second series), active compounds read low 0.985 | locus YJR043C, strain POL32, active compounds read low 1.01
